N370S GC: qHTS Assay for Inhibitors and Activators of N370S glucocerebrosidase as a Potential Chaperone Treatment of Gaucher Disease | Lysosomal acid glucosylceramidase (Homo sapiens), P04062 | N370S GC spleen homogenate, 4MU-glucoside fluorescence | Potency, µM (series often up to 59.4 µM), usual class: inhibitors | hit rate 0.092% among 330,000
GAA spleen mod: qHTS Assay for Inhibitors and Activators of Human alpha-Glucosidase From Spleen Homogenate. Lysosomal alpha-glucosidase (Homo sapiens), P10253. human spleen homogenate, 4-MU-alpha-glucoside fluorescence. Potency, µM (series often up to 79.9 µM), hits mostly inhibitors. hit rate 0.006% among 240,000
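Enzyme source: human spleen homogenate, 1 ug/well. Buffer 50 mM citric acid/K phosphate pH 5.0, 0.01% Tween-20. 4-MU-alpha-glucoside 1 mM; 37 C x 40 min; NaOH/glycine stop; fluorescence.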
aGal spleen mod: qHTS Assay for Inhibitors and Activators of Human alpha-Galactosidase From Spleen Homogenate | Alpha-galactosidase A (Homo sapiens), P06280 | human spleen homogenate, 4MU-alpha-Gal fluorescence, 40 min | Potency, µM (series often up to 80 µM), most hits filed as inhibitors | hit rate 0.008% among 240,000
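Inhibition or activation of alpha-galactosidase in human spleen homogenate is scored by 4-MU fluorescence after 40 min at 37C, pH 5.0, with 1 mM substrate. AC50s come from concentration-response fitted to the Hill equation.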
GAA inhib: qHTS Assay for Inhibitors of Human alpha-Glucosidase as a Potential Chaperone Treatment of Pompe Disease | hit rate 0.005% among 200,000 | Lysosomal alpha-glucosidase (Homo sapiens), P10253 | purified human GAA, 4-MU-alpha-glucoside fluorescence | Potency, µM (doses to about 76.9 µM), most hits filed as inhibitors | AID 1466, 2008
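AC50 values come from Hill fits of compound titrations (up to 77 uM) against 4 nM human enzyme. Substrate 4-methylumbelliferyl-alpha-D-pyranoside at 400 uM, pH 5.0 citrate buffer, 20 min room temperature; fluorescence Ex 365/Em 440 after alkaline stop.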
GAA glycogen mod: qHTS Assay for Inhibitors and Activators of Human alpha-Glucosidase Cleavage of Glycogen; recombinant GAA, glycogen substrate, Amplex Red glucose oxidase fluorescence; Lysosomal alpha-glucosidase (Homo sapiens), P10253; hit rate 0.38% among 300,000; Potency, µM (series often up to 76.4 µM), most hits filed as inhibitors; AID 2100, 2009;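 further: the screen sought inhibitors and activators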
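Natural-substrate format: glycogen cleavage by 4 nM human enzyme, glucose read by Amplex Red coupling (Ex 573, Em 610 nm). Normalized to enzyme and no-enzyme controls.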
GLA inh pH 4.5: qHTS Assay for Inhibitors of Human alpha-Galactosidase at pH 4.5; activity change, negative = inhibition, % at 105 µM; AID 1467, 2008; 230,000 tested, under 10 active; purified enzyme, 4-MU-alpha-Gal fluorescence, pH 4.5
Target sequence (P06280 whole entry, looked up): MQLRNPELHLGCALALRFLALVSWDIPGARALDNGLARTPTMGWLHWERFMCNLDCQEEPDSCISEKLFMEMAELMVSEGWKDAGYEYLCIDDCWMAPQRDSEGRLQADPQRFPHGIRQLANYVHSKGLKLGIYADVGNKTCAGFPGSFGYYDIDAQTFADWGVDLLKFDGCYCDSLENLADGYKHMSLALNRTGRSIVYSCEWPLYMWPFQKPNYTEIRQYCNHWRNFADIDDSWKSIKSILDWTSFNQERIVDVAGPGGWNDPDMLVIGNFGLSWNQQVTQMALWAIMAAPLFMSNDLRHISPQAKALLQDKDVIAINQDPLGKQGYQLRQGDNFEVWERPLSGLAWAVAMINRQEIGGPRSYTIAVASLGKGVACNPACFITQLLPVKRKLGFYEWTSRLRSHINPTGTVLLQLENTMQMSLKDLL
A number is an active result; n = inactive; u = inconclusive; x = no result shown; [ ] = remark or other dose. A selection: hits, their analogues and other compounds. The true share with any hit is near 0.43%. The call rests on the fitted dose curve; in most records, active means well fitted curve in the direction sought with a large enough effect; inconclusive means small, poorly fitted or top-dose-only effect, or another doubt; inactive means no such curve, though single readings can be large; an effect the other way counts as inactive or inconclusive.

SMILES	N370S GC	GAA spleen mod	aGal spleen mod	GAA inhib	GAA glycogen mod	GLA inh pH 4.5
O=C(O)c1ccc(Nc2nc(-c3ccc([N+](=O)[O-])cc3)nc3ccccc23)cc1	n	x	x	x	n	x
CCc1cccc(NC(=O)Nc2cccs2)c1	n	n	n	n	28.2µM	n
COc1ccc(S(=O)(=O)Nc2cc(S(=O)(=O)c3ccccc3)c(O)cc2C)cc1	n	x	x	x	n	x
COC(=O)C1=C(C(=O)OC)[C@@H]2Nc3ccccc3[C@@]23C[C@@H](C(=O)OC)N(S(=O)(=O)c2ccc4c(c2)OCCN4C)C3=N1	n[12.8 µM]	n[17.4 µM]	n[17.5 µM]	x	x	n
Cc1ccn2c(NCc3ccc4c(c3)OCO4)c(-c3ccc(O)cc3)nc2c1	12.6µM	n	n	n	n	n
O=C(CCCC[C@@H]1SC[C@H]2NC(=O)N[C@H]12)Nc1ccc(C(=O)O)cc1	n	n	n	x	x	x
Oc1ccc2[nH]ccc2c1	n	n	n	n	14µM	n
c1cncc(-c2nc3ccccn3c2Nc2ccc3c(c2)OCCO3)c1	n	n	n	n	n	n
Cc1ccc(/C=N/c2sc3c(c2C#N)CCC3)o1	n	n	n	n	22.2µM	n
COc1cccc(-c2nc(NCc3ccccc3OC)c3ccccc3n2)c1	14.1µM	n	n	x	x	x
CCc1nnc(N/N=C/c2ccc(N3CCC(C)CC3)c([N+](=O)[O-])c2)n1N	u	n	n	n	u	n
CCC1(c2ccccc2)NC(=O)NC1=O (stereo not drawn)	n	n	n	x	x	x
CCC1CC=CC2C1C(=O)N(Cc1ccccc1)C2c1cccc([N+](=O)[O-])c1 (stereo not drawn)	n	n	n	x	x	x
NNC(=O)CN1C(c2ccccc2)=Nc2ccc(Br)cc2C1c1ccccc1 (stereo not drawn)	39.8µM	n	n	n	n	n
CCOC(=O)c1c(/N=C/c2ccc(C)cc2O)sc2c1CCC2	n	n	n	n	14µM	n
Cc1cccc(NS(=O)(=O)c2ccc(C(=O)N3CCN(c4ccccc4O)CC3)cc2)c1C	n	x	x	x	4.47µM	x
CCN(CC)c1ccc(NC(=O)CSc2nnc(C)c(=O)[nH]2)cc1	x	x	x	x	25µM	x
CCOC(=O)c1c(C)[nH]c(C=Nc2ccccc2)c1O	n	n	n	n	n	n
Oc1cccc(NC(=S)N=Nc2c(O)[nH]c3ccc(Br)cc23)c1	7.9µM	n	n	x	n	n
Nc1ccc(S(=O)(=O)NNC(=O)C(=O)NNc2ccccn2)cc1	n	n	n	n	3.2µM	n

Source: PubChem
